Results reported in the supplement of paper PMC11732987, “Enantioselective OTUD7B fragment discovery through chemoproteomics screening and high-throughput optimisation” (Communications Chemistry, 2025).

Experiments:
Assay in all cases: log2 ratio of Biotin-Ahx-Ub-VS probe labelling (fragment/DMSO); higher = less target engagement (more negative = stronger competition), active = hit call of the paper (q ≤ 0.05, log2 ratio ≤ -1)
Settings in all cases: compound concentration: 200 uM; treatment time: 3 h
OTUD6B = biological target: T1, OTUD6B (UniProt Q8N6M0)
T1 sequence (whole entry): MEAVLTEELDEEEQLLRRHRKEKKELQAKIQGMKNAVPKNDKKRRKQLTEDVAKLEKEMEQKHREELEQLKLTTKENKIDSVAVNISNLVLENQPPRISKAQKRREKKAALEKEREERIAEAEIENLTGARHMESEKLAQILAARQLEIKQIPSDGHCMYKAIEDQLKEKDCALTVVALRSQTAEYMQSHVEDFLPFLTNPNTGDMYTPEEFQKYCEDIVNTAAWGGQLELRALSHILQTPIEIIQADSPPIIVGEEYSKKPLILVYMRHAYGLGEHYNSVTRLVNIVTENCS
Method in brief: (§1)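 Average log2 ratios of fragment over vehicle were obtained by unpaired t-test from global-median-normalised Spectronaut label-free quantities. Proteins with ≥2 unique peptides were included. HEK293T lysate (495 µg per sample) was treated in triplicate with fragment at 200 µM or vehicle for 3 h, then with Biotin-Ahx-Ub-VS at 0.5 µM final for 1 h, and labelled DUBs were NeutrAvidin-enriched and run by diaPASEF LC-MS/MS.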

OTUD7B = biological target: T2, OTUD7B (UniProt Q6GQQ9)
T2 sequence (whole entry): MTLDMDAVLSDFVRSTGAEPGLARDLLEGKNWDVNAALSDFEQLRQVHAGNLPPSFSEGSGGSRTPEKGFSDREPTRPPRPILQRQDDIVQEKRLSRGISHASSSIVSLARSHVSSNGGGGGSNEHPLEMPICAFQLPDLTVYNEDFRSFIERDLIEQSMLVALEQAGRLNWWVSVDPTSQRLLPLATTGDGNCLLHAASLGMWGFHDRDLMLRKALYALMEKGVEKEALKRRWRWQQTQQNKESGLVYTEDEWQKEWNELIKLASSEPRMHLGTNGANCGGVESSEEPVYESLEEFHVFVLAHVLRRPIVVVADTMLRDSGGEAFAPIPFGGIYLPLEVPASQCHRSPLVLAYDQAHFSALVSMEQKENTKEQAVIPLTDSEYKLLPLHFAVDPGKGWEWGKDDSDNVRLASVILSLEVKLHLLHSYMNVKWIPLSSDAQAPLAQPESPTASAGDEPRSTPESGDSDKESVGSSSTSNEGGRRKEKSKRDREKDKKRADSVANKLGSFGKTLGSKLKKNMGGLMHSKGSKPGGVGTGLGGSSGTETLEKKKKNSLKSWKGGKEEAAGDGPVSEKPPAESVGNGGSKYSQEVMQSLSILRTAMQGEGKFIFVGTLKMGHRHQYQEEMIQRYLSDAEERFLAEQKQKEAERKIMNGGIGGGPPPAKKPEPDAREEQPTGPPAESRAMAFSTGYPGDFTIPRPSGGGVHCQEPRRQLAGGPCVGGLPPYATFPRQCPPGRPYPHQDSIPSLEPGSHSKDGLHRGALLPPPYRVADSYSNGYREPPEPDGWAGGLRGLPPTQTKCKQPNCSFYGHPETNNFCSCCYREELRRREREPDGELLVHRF
Method in brief: as §1

PRPF8 = PRPF8 (UniProt Q6P2Q9)
Method in brief: as §1

PSMD7 = biological target: T3, PSMD7 (UniProt P51665)
T3 sequence (whole entry): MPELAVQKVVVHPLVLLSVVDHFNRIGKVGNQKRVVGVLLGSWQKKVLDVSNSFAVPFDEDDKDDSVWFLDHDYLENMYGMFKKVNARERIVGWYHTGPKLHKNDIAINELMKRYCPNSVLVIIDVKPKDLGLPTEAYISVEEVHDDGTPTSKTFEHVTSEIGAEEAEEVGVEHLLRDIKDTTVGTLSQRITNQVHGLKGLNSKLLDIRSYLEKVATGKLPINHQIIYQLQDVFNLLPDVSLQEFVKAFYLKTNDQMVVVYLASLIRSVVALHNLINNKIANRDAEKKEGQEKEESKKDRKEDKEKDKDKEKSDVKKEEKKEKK
Method in brief: as §1

UCHL1 = UCHL1 (UniProt P09936)
Method in brief: as §1

UCHL3 = biological target: T4, UCHL3 (UniProt P15374)
T4 sequence (whole entry): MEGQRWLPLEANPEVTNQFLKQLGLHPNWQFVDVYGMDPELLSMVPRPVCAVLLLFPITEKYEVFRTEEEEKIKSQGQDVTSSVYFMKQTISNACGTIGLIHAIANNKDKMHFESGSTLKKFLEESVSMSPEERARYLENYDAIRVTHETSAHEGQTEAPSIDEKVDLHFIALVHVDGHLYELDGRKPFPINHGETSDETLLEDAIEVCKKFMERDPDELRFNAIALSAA
Method in brief: as §1

UCHL5 = biological target: T5, UCHL5 (UniProt Q9Y5K5)
T5 sequence (whole entry): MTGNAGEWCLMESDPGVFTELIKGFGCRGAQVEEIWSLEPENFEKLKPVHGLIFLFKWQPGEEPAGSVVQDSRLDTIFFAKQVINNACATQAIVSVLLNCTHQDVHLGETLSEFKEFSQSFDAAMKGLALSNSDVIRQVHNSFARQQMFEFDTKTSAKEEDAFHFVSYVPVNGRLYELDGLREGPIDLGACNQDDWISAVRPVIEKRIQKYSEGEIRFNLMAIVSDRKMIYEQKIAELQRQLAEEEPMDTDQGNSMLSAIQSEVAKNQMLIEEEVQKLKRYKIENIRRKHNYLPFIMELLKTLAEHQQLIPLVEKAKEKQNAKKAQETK
Method in brief: as §1

USP10 = USP10 (UniProt Q14694)
Method in brief: as §1

USP15 = biological target: T6, USP15 (UniProt Q9Y4E8)
T6 sequence (whole entry): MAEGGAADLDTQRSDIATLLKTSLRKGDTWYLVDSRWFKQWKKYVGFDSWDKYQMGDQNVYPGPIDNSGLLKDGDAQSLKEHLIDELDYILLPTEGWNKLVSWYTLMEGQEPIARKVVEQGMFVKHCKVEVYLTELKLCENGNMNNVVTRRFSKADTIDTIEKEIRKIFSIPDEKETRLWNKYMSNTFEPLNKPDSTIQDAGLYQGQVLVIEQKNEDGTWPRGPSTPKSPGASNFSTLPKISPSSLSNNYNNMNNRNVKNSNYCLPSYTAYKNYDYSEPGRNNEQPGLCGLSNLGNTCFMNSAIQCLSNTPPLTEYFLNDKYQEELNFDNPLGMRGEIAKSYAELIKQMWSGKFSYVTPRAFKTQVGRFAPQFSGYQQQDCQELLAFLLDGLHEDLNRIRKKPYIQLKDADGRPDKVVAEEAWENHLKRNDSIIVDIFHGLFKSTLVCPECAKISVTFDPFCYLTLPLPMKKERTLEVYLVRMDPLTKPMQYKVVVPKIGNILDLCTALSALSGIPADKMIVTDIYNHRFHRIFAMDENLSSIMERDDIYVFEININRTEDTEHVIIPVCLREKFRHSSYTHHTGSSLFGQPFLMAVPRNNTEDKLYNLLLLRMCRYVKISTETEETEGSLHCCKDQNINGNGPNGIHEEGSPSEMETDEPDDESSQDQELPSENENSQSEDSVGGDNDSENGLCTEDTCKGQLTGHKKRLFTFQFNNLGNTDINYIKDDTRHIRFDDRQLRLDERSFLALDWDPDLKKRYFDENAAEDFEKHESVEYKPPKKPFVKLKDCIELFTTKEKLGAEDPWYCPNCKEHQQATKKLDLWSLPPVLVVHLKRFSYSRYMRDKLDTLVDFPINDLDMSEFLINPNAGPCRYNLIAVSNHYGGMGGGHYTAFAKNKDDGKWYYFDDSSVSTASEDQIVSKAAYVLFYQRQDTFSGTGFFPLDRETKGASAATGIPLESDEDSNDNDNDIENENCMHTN
Method in brief: as §1

USP16 = USP16 (UniProt Q9Y5T5)
Method in brief: as §1

Measured: log2 ratio of Biotin-Ahx-Ub-VS probe labelling

Sequence of USP16 (Q9Y5T5 whole entry, looked up): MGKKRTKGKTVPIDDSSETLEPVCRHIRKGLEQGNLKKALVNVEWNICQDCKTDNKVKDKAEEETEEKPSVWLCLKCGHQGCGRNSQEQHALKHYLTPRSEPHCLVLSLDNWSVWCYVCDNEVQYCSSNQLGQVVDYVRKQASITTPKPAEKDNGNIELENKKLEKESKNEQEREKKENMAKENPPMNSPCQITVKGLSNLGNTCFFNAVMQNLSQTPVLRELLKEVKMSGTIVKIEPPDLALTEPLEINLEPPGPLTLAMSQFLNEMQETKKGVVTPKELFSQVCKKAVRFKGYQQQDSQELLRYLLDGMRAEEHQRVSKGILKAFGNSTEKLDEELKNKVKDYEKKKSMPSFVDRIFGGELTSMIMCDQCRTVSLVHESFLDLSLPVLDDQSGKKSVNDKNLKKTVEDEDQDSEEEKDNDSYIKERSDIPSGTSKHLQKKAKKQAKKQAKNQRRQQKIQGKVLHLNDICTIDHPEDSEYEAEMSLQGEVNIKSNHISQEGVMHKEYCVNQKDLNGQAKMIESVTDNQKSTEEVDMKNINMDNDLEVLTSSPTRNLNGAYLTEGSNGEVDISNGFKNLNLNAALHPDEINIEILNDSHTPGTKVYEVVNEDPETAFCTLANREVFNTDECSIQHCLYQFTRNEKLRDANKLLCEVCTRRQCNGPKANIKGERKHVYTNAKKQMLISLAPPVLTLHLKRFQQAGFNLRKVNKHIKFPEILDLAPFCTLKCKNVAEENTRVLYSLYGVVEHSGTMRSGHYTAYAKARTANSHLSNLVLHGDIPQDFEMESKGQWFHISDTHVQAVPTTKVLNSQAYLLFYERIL
Sequence of USP10 (Q14694 whole entry): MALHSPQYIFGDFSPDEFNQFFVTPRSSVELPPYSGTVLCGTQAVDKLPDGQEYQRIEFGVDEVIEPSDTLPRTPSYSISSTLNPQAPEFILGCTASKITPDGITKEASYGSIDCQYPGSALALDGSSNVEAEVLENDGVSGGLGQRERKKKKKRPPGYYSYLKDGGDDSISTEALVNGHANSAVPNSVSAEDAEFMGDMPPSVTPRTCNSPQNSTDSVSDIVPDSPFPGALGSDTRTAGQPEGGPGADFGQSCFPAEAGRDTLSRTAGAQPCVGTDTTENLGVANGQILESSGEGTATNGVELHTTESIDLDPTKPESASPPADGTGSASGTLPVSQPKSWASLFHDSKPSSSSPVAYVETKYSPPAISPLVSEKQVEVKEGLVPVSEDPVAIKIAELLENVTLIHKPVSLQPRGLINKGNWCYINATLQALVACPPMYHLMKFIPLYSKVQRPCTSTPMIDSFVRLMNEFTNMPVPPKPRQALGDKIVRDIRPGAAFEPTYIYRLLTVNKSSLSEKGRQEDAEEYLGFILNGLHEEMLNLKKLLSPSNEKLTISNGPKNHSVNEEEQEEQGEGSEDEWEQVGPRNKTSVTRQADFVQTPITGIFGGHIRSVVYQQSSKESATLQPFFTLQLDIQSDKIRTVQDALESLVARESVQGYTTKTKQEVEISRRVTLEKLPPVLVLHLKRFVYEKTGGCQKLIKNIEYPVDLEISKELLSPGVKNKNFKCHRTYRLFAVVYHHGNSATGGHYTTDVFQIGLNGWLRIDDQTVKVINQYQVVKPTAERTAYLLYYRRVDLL
Sequence of UCHL1 (P09936 whole entry, looked up): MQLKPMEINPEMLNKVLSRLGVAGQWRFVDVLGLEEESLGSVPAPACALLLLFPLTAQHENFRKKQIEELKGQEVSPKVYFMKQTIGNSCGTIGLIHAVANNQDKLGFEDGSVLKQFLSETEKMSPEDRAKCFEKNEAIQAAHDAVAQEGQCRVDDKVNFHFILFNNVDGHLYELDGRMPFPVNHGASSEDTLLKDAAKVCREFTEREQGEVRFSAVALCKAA

Cc1ccc(N(C(=O)CCl)C2C=CS(=O)(=O)C2)cc1 (stereo not given)
active: UCHL1 -1.28
inactive: OTUD6B 0.181 | OTUD7B -0.0624 | PRPF8 0.0782 | PSMD7 -0.0467 | UCHL3 0.419 | UCHL5 -0.13 | USP10 -0.0181 | USP15 -0.145 | USP16 0.19
